# Experimental data as given in PubChem BioAssay (NCATS).
# Records with an inconclusive call do not appear. Where a call stands in place of a potency, no number is given. The source made the active and inactive calls. Calls come from the whole dose curve; as a rule, active = well fitted inhibition curve with a large enough effect; inconclusive = small, poorly fitted or top-dose-only effect; inactive = no such curve, though single readings can be large or run the other way.
# Biological target: Retinaldehyde dehydrogenase 3 (Homo sapiens) (UniProt P47895)
# Experiment: qHTS for Inhibitors of the Aldehyde Dehydrogenase Family (ALDH1A3) Primary screen (AID 2061315)
# Details: ALDH inhibition qHTS; series mostly up to 56 µM
row,SMILES,Potency
1,CC(/C=C/[C@]1(O)[C@@]2(C)CO[C@@]1(C)C[C@@H](O)C2)=C\C(=O)O[C@@H]1O[C@H](CO)[C@@H](O)[C@H](O)[C@H]1O,inactive
2,CC(C)c1nc(N(C)S(C)(=O)=O)nc(-c2ccc(F)cc2)c1/C=C/[C@@H](O)C[C@@H](O)CC(=O)O,inactive
3,CC1(C)CC[C@]2(C(=O)O)CC[C@]3(C)C(=CCC4[C@@]5(C)C[C@@H](O)[C@H](O)[C@](C)(CO)C5CC[C@]43C)[C@@H]2[C@@H]1O (stereo not given in full),inactive
4,CC(=O)OC/C(=C/C(=O)O)CC[C@@H]1C(C=O)=CC[C@@H]2C(C)(C)CCC[C@@]12C,inactive
5,CC(=O)OC[C@@]12C(=O)C[C@@H](C)[C@]3(C[C@@H](c4ccoc4)OC3=O)[C@H]1CC[C@H](OC(C)=O)[C@]21CO1,inactive
6,C=C1C(OC(C)=O)CCC2(C)CC3(OC)OC(=O)C(C)=C3CC12 (stereo not given),inactive
7,CC(=O)O[C@@H]1CC[C@@]2(C)[C@H](CC[C@@H]3[C@@H]2C[C@H](OC(C)=O)[C@]2(C)[C@@H](C(C)=O)CC[C@@H]32)C1,inactive
8,COC(=O)C1=CO[C@@H](O[C@@H]2O[C@H](CO)[C@@H](O)[C@H](O)[C@H]2O)[C@@H]2[C@@H](C(=O)OC)[C@@H](O)C(O)[C@H]12 (stereo not given in full),inactive
9,CC[C@H](C)/C=C(C)/C=C/C1=CC2=C(Cl)C(=O)[C@](C)(O)[C@H](OC(C)=O)[C@H]2CO1,inactive
10,C=C1CC[C@@H]2[C@@](C)(CO[C@@H]3O[C@H](CO)[C@@H](O)[C@H](O)[C@H]3O)[C@H](O)CC[C@@]2(C)[C@@H]1CC/C(C)=C/CO[C@@H]1O[C@H](CO)[C@@H](O)[C@H](O)[C@H]1O,inactive
